Source: PubChem BioAssay (NCI)
Compounds without any hit were thinned out: in the full panel of roughly 83,000, 20% have a hit.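 Cells were grown in 96-well plates and exposed to the test compound at a single concentration for 48 hours; results are reported as percent growth, with values below 10 considered active.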 Active and inactive are the calls of the source.

These compounds were tested on T-47D breast (assay: NCI-60 one-dose screen, 48 h (100 = growth as untreated, 0 = no growth, -100 = all killed)). Settings: 10 µM unless noted.

Q: With `Cc1cc(C)n(C(=O)c2nn(-c3ccc(Cl)cc3)cc2O)n1` as the compound, how does the growth read?
A: 46.3% (inactive)

Q: For `C[n+]1ccc(Nc2ccc(NC(=O)c3ccc(Nc4cc[n+](C)c5ccc(N)cc45)cc3)cc2)cc1`, which growth is on record?
A: 102% (inactive)

Q: Which growth does the source give for `COc1ccc(-c2nnc(COc3ccc(NC(=O)Nc4cc(C(F)(F)F)cc(C(F)(F)F)c4)cc3F)o2)cc1` here?
A: 20.4% (inactive)

Q: How did the growth turn out when `O=C1c2ccccc2-c2c1nc1ccccc1[n+]2[O-]` was run?
A: 107% (inactive)

Q: `Oc1ccccc1/C=N\Nc1ccccc1` was tested. Which growth did it give?
A: 44.5% (inactive)

Q: `O=C(O)c1ccc(NC(=O)c2ccc(Nc3ccnc(C(F)(F)F)c3)cc2)cc1` was tested. Which growth did it give?
A: 93.8% (inactive)

Q: Which growth does the source give for `CSc1nnc(C2=CC(=O)c3ccccc3C2=O)n1-c1ccccc1` here?
A: 78.4% (inactive)

Q: `COC(=O)[C@]12CC[C@@H](C)[C@H](C)[C@@H]1C1=CC[C@@H]3[C@@]4(C)C=C(O)C(=O)[C@@]5(C)COC(=C54)C[C@@]3(C)[C@]1(C)CC2` was tested. Which growth did it give?
A: -25.8% (active)

Q: `O=C(Nc1cccc2ccccc12)c1cc2c(cc1Br)OCO2` was tested. Which growth did it give?
A: 83.9% (inactive)

Q: Which growth does the source give for `COc1ccc(OC)c(NC(=O)c2cc3oc4ccccc4c3cc2O)c1` here?
A: 74.4% (inactive)

Q: With `COc1ccc2[nH]cc(/C=C3/C(=O)Nc4ccc(Cl)cc43)c2c1` as the compound, how does the growth read?
A: 61.9% (inactive)

Q: `O=c1[nH]c(=O)n(C2CC(O)C(CO)O2)cc1C(F)(F)F` (centres undefined) was tested. Which growth did it give?
A: 52.8% (inactive)

Q: How did the growth turn out when `CN1CCN(Cc2ccc(NC(=O)c3[nH]ncc3Nc3ccnc4ccnn34)cc2)CC1` was run?
A: 63.2% (inactive)

Q: With `Nc1cc(Cl)c(S(N)(=O)=O)cc1S(N)(=O)=O` as the compound, how does the growth read?
A: 117% (inactive)
